Source: PubChem BioAssay (National Center for Advancing Translational Sciences (NCATS))
In the library only some 19% were active in any assay of this set; here they are far more common.
DT40 TDP1 no CPT: qHTS for Inhibitors of human tyrosyl-DNA phosphodiesterase 1 (TDP1): qHTS in cells in absence of CPT; DT40 Tdp1-/- hTDP1 cells, no CPT, ATP luminescence, 48 h; Potency, µM (highest dose often 46.2 µM), inactives show top-dose activity change, negative = growth inhibition, most hits filed as inhibitors; 15% of 420,000 active; AID 686978, 2013; further: potency means the concentration at half of the fitted maximal effect; nearly all actives have a fitted effect of over 55% in size
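Stably hTDP1-transfected Tdp1-null chicken DT40 cells were treated with library compounds minus camptothecin and grown for at least 48 hr at 37 °C, after which cellular ATP was quantified by luminescence.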
HT1080 IDH1KD tx: qHTS for induction of synthetic lethality in tumor cells producing 2HG: qHTS for the HT-1080-IDH1KD cell line; HT-1080 IDH1 knockdown viability, ATP luminescence, 48 h; Potency, µM (highest dose often 46.1 µM), inactives show at the highest dose activity, negative = toxicity, most hits filed as cytotoxic; 2% of 360,000 active;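 further: potency means the concentration at half of the fitted maximal effect; 0% = DMSO wells and -100% = cell-free medium wells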
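Assay cells: HT-1080 with IDH1 knockdown, 750 per well, RPMI/5% FBS. Exposure: 48 h at 37 °C following 2 h pre-incubation. Read: CellTiter-Glo luminescence; fitted concentration-response, curve class assigned.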
DT40 TDP1 CPT: qHTS for Inhibitors of human tyrosyl-DNA phosphodiesterase 1 (TDP1): qHTS in cells in presence of CPT; chicken DT40 Tdp1-/-;hTDP1 cells + 20 nM CPT, ATP luminescence, 48 h; Potency, µM (highest dose often 46.2 µM), for the others: at the highest dose activity change, negative = growth inhibition, hits mostly inhibitors; 12% of 420,000 active; AID 686979, 2013; further: potency means the concentration at half of the fitted maximal effect; nearly all actives have a fitted effect of over 55% in size
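Chicken DT40 Tdp1-/- cells complemented with human TDP1, 400 cells/well, exposed to compounds plus 20 nM camptothecin for at least 48 h at 37 C; viability read as ATP content by CellTiter-Glo luminescence.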
HT1080-NT tox: qHTS for induction of synthetic lethality in tumor cells producing 2HG: qHTS for the HT-1080-NT fibrosarcoma cell line. 1.6% of 360,000 active. AID 686970, 2013. HT-1080-NT fibrosarcoma viability, CellTiter-Glo ATP luminescence, 48 h. Potency, µM (highest dose often 46.1 µM), without a hit: at the highest dose activity, negative = less viability, most hits filed as cytotoxic;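 further: NT is the 2HG producing partner of a matched IDH1 knockdown line; potency means the concentration at half of the fitted maximal effect; 0% = DMSO-treated cells and -100% = media-only wells without cells; nearly all actives have a fitted effect of over 55% in size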
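Viability by CellTiter-Glo luminescence after 48 h compound exposure at 37C of HT-1080-NT cells (750/well, RPMI, 5% FBS). % activity scaled between DMSO wells and medium-only wells, then curve-fitted and categorized by curve class.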
IL1B secr inh: qHTS for Inhibitors of Inflammasome Signaling: IL-1-beta AlphaLISA Primary Screen. THP-1 LPS/ATP IL-1B secretion, AlphaLISA, 16 h; active compounds read low. activity change, % at 57.5 µM. 4.7% of 360,000 active; in the data active means activity change below about -50%; inconclusive means mostly about -30% to -49%
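THP-1 cells pretreated 1 hr with compounds (up to 57.5 uM final), then stimulated with LPS (250 ng/mL final) plus ATP (1.25 mM final); secreted IL-1B measured by AlphaLISA after 16 hr, decreased signal indicating inhibition.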
ELG1 DNA repair: qHTS screen for small molecules that inhibit ELG1-dependent DNA repair in human embryonic kidney (HEK293T) cells expressing luciferase-tagged ELG1; Potency, µM (highest dose often 46.1 µM), for inactives: at the top dose activity change, negative = inhibition, usual class: inhibitors; 2.3% of 330,000 active; HEK293T ELG1-luciferase reporter, luminescence, 16 h; DNA damage induced by 5-fluorouridine; further: potency means the concentration at half of the fitted maximal effect; nearly all actives have a fitted effect of over 55% in size
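HEK293T cells expressing luciferase-tagged ELG1 (2,000/well) received 5-Fluorouridine plus compound or DMSO for 16 hr at 37 °C. Luciferase was read by ONE-Glo luminescence after 30 min at room temperature.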
Numbers without * were called inactive; u = inconclusive; x = not tested or not shown; [ ] = remark or other dose. Unless noted, the call rests on the fitted dose curve; in most records, active means well fitted curve in the direction sought with a large enough effect; inconclusive means small, poorly fitted or top-dose-only effect, or another doubt; inactive means no such curve, though single readings can be large; an effect the other way counts as inactive or inconclusive. Unless noted, on the % scale 0 is the no-effect control and ±100 the full control effect.

SMILES	DT40 TDP1 no CPT	HT1080 IDH1KD tx	DT40 TDP1 CPT	HT1080-NT tox	IL1B secr inh	ELG1 DNA repair
CC(=O)Nc1ccn(C2COC(COC(=O)c3ccccc3)O2)c(=O)n1 (stereo not given)	1.5µM*	x	0.84µM*	x	x	x
O=c1n(Cc2ccccc2Cl)c2sc3c(c2c2ncnn12)CCCC3	u	0%	u	-4%	-14	-5%
O=C(CSc1nc2ccsc2c(=O)n1Cc1ccc(C(=O)O)cc1)NCc1ccco1	4%	21%	-2%	15%	6	6%
OC(c1cc(F)cc(Cl)c1)c1ncc(-c2cccc(C(F)(F)F)c2)[nH]1 (stereo not given)	13µM*	u	16µM*	u	-8	x
COc1cc(C2c3cc(O)c(OC)cc3CC(C(=O)O)C2CO)ccc1O (stereo not given)	2%	4%	6%	2%	9	x
O=C(c1c(F)cccc1F)N1CCN(CCOc2ccccc2)CC1	u	7%	-28%	-13%	-3	21µM*
C/C(CC(=O)Nc1ccc(N(C)C)cc1)=N\NC(=O)c1ccc(C(C)(C)C)cc1	-27%	-14%	-22%	-4%	4	4%
COCCNC(=O)C1(C)CCCN(Cc2cc(-c3ccccc3)nn2C)C1 (stereo not given)	u	13%	u	13%	-16	x
Cc1ccccc1Oc1ccc2c(c1)[C@@H]1C[C@H](N(C)C(=O)c3ccco3)[C@H]([C@H](C)O)C(=O)N1CC2	18µM*	-5%	u	-2%	0	x
CC(=O)c1cc(-c2ccccc2)n(CC(=O)Nc2cccc(C)c2C)c1C	-2%	1%	7%	-1%	10	4%
CCOc1ccc(NC(=O)COC(=O)c2ccc3c(c2)OCCO3)cc1	3%	4%	-30%	-1%[9.24 µM]	-23	-3%
O=C(N/N=C/c1cc(Br)cc([N+](=O)[O-])c1O)c1ccc(NC(=O)c2ccc(F)cc2)cc1	15µM*	-25%	23µM*	-1%	69	13µM*
CN(C)CCNC(=O)c1ccc2c(c1)N(Cc1c(F)cccc1Cl)C(=O)c1ccccc1S2	23µM*	x	16µM*	x	x	x
CC(C)N(C(=O)[C@H]1C[C@H](CC(=O)NCCN2CCOCC2)C(=O)N2CCc3c([nH]c4cc(-c5ccco5)ccc34)[C@]12C)C(C)C	u	-13%	u	-21%	u	7%
C[C@@H]1CCC(=O)N(CC[C@H](Sc2ccc(Br)cc2)c2ccccc2)CC1	20µM*	u	18µM*	u	-71*	-19%
COc1ccc(-c2csc3ncnc(N4CCN(S(=O)(=O)c5cccc(C(F)(F)F)c5)CC4)c23)cc1	u	4%	u	5%	30	u
C=C(CC[C@@H](O)C(C)(C)O)[C@H]1CC[C@]2(C)[C@@H]1CCC1[C@@]3(C)CCC(=O)C(C)(C)C3CC[C@]12C (stereo not given in full)	u	10%	u	9%	36	11%
O=C(CCN1CCCO1)NC1CCCc2c1cnn2-c1ccccc1F (stereo not given)	5%	6%	-4%	-1%	3	-1%
O=[N+]([O-])c1ccc(NN=Cc2cccc3ccccc23)nc1	u	24%	u	2%	-25	x
COC(=O)c1sccc1NC(=O)CN(C)NS(=O)(=O)c1ccc(F)cc1	u	-27%	18µM*	u	-11	25%
Clc1ccc(CN2CC[C@H]3C=CCc4cccc(c43)C2)cc1	21µM*	-16%	u	-9%	18	-2%
CC(=O)c1ccc(Nc2nc3c(S(=O)(=O)c4ccccc4)nnn3c3ccc(Cl)cc23)cc1	-26%	x	u	x	x	x
CCOc1ccc(-c2[nH]nc3c2C(c2cccnc2)C(C#N)=C(N)O3)cc1 (stereo not given)	0%	2%	-2%	-4%	-18	u
CC(NCC(O)COCc1ccc(Cl)cc1)c1ccccc1 (stereo not given)	u	u	u	-28%	-59*	-4%
CCOC(=O)c1cccc(COC(=O)c2cccc(-c3nnc(-c4ccccc4)o3)c2)c1	16µM*	12%	26µM*	13%	-10	u
SMILES	DT40 TDP1 no CPT	HT1080 IDH1KD tx	DT40 TDP1 CPT	HT1080-NT tox	IL1B secr inh	ELG1 DNA repair
O=C1C(c2ccc(F)cc2)N(Cc2ccccc2Cl)C(=O)CN1C1CCCCC1 (stereo not given)	21µM*	x	23µM*	x	x	x
OCC(O)C[n+]1cccc(Br)c1 (stereo not given)	-20%	x	8%	x	x	x
COCCCNCCCOc1ccc(C(C)(C)c2ccccc2)cc1	18µM*	4%	u	-9%	u	1%
COC(=O)c1ccc(OCC(O)CN(CC(C)C)CC(C)C)cc1 (stereo not given)	29µM*	-10%	u	-8%	10	-17%
CC(Sc1ccc([N+](=O)[O-])cn1)C(=O)Nc1nccs1 (stereo not given)	18%	-6%	-11%	-7%	13	5%
CC(=O)N1c2ccc(S(=O)(=O)N3CCCCC3)cc2CC1C(=O)NCc1ccc(N(C)C)cc1 (stereo not given)	u	7%	u	6%	-17	3%
CCCCNC(=O)C1c2ccccc2OCC(=O)N1CCCN1CCOCC1 (stereo not given)	11%	9%	-9%	9%	-1	x
Cc1ccc(CNC(=O)c2cc(=O)c3ccc(C)cc3o2)cc1	-6%	-12%	u	-15%	16	-14%
Cc1ccc(C(=O)NCC(c2cccs2)S(=O)(=O)c2ccccc2)cc1C (stereo not given)	4.1µM*	x	15µM*	x	x	x
Fc1ccc(C(Nc2ccccn2)c2c[nH]c3ccccc23)cc1 (stereo not given)	u	-6%	u	-20%	-22	-18%
COc1cc([N+](=O)[O-])cc(/C=N/NC(=O)c2cccnc2)c1O	u	-2%	u	0%	-3	u
CCc1nn(C(C)C(=O)NC2CCCCCC2)c(=O)c2cc3occc3n12 (stereo not given)	-17%	23%	-22%	15%	52	10%
C(=C\c1ccncc1)/c1ccccc1	10%	19%	-3%	24%	0	u
